According to PubChem BioAssay (NCATS):
Results filed as inconclusive are left out. Calls of active or inactive are those of the source. The call rests on the fitted dose curve; in most records, active means well fitted curve in the direction sought with a large enough effect; inconclusive means small, poorly fitted or top-dose-only effect, or another doubt; inactive means no such curve, though single readings can be large; an effect the other way counts as inactive or inconclusive.

How the values were obtained:
[1] = BET inhibitor-based combinations targeting novel dependencies in MECOM-rearranged (r) AML: SET-2 cell line (AID 2202231); conditions: SET-2 AML cells viability, CellTiter-Glo luminescence, 48 h; viability: active compounds read low, concentration not given here; further: nearly all actives have a fitted effect of over 35% in size;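 on viability: plate controls were DMSO treated cells for no effect and wells without cells for full effect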
Procedure, shortened: (§1)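 Readout: CellTiter-Glo luminescence. Exposure: 48 h, 11 concentrations, 500 cells/well. Metric: AUC and within-line Z-AUC after DMSO/empty-well normalization.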

[2] = BET inhibitor-based combinations targeting novel dependencies in MECOM-rearranged (r) AML: OCI-AML3 cell line (AID 2202232); conditions: CellTiter-Glo luminescence, 48 h; Potency: OCI-AML3 viability; series mostly up to 46 µM; further: nearly all actives have a fitted effect of over 35% in size;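 on viability (% of control): plate controls were DMSO vehicle wells for no effect and wells without cells for full effect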
Procedure, shortened: as §1

[3] = BET inhibitor-based combinations targeting novel dependencies in MECOM-rearranged (r) AML: MV-4-11 cell line (AID 2202233); conditions: MV-4-11 AML viability, CellTiter-Glo luminescence, 48 h; series mostly up to 46 µM; further: nearly all actives have a fitted effect of over 45% in size;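 on viability, % of control: plate controls were DMSO for no effect and blank wells for full effect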
Procedure, shortened: (§2)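 Seeding density was 500 cells/well, and drug exposure lasted 48 hr under standard culture conditions. Read-out used CellTiter-Glo reagent with a 15 min room-temperature incubation before luminescence measurement; AUC and Z-AUC summarize the normalized responses.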

[4] = BET inhibitor-based combinations targeting novel dependencies in MECOM-rearranged (r) AML: HNT-34 cell line (AID 2202234); conditions: HNT-34 AML viability, CellTiter-Glo luminescence, 48 h; series mostly up to 46 µM; further: nearly all actives have a fitted effect of over 35% in size;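 on viability (% of control): plate controls were vehicle wells for no effect and cell-free wells for full effect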
Procedure, shortened: as §2

[5] = BET inhibitor-based combinations targeting novel dependencies in MECOM-rearranged (r) AML: UCSD-AML1 cell line (AID 2202235); conditions: UCSD-AML1 AML cells viability, CellTiter-Glo, 48 h; series mostly up to 46 µM; further: nearly all actives have a fitted effect of over 40% in size;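 on viability (% of control): plate controls were DMSO vehicle wells for no effect and blank wells for full effect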
Procedure, shortened: as §2

[6] = BET inhibitor-based combinations targeting novel dependencies in MECOM-rearranged (r) AML: AML-191 cell line (AID 2202236; further: nearly all actives have a fitted effect of over 35% in size;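 on viability (% of control): plate controls were vehicle wells for no effect and wells without cells for full effect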); conditions: AML-191 viability, CellTiter-Glo luminescence, 48 h; series mostly up to 46 µM
Procedure, shortened: as §1

[7] = BET inhibitor-based combinations targeting novel dependencies in MECOM-rearranged (r) AML: AML-194 cell line (AID 2202237; further: nearly all actives have a fitted effect of over 40% in size;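 on viability (% of control): plate controls were vehicle wells for no effect and wells without cells for full effect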); conditions: AML-194 (MECOM-r AML) viability, CellTiter-Glo, 48 h; series mostly up to 46 µM
Procedure, shortened: as §1
Potency means the concentration at half of the fitted maximal effect.

C[C@@H](OC[C@@]1(c2ccccc2)CC[C@]2(CCC(=O)N2)CN1)c1cc(C(F)(F)F)cc(C(F)(F)F)c1
active: Potency [1] 20.9 µM | Potency [2] 18.6 µM | Potency [3] 20.9 µM | Potency [4] 18.6 µM | Potency [5] 23.5 µM | Potency [6] 18.6 µM | Potency [7] 26.3 µM

CC(C)OC(=O)[C@H](C)N[P@](=O)(OC[C@H]1O[C@@H](n2ccc(=O)[nH]c2=O)[C@](C)(F)[C@@H]1O)Oc1ccccc1
inactive: viability [1] 107% | Potency [2] | Potency [3] | Potency [4] | Potency [5] | Potency [6] | Potency [7]

CCS(=O)(=O)Nc1ccc2[nH]c(O)c(C(=Nc3ccc(CN4CCCCC4)cc3)c3ccccc3)c2c1
active: Potency [1] 2.63 µM | Potency [2] 0.235 µM | Potency [3] 0.0295 µM | Potency [4] 0.148 µM | Potency [5] 0.833 µM | Potency [6] 0.0661 µM | Potency [7] 0.0934 µM

O=C(CCCCCCNC(=O)c1cnc(N(c2ccccc2)c2ccccc2Cl)nc1)NO
active: Potency [1] 9.34 µM | Potency [2] 7.42 µM | Potency [3] 3.72 µM | Potency [4] 9.34 µM | Potency [5] 9.34 µM | Potency [6] 7.42 µM | Potency [7] 10.5 µM

CC(C)(C)C(=O)OCOP(=O)(COCCn1cnc2c(N)ncnc21)OCOC(=O)C(C)(C)C
active: Potency [1] 4.68 µM | Potency [2] 0.525 µM | Potency [3] 0.209 µM | Potency [4] 2.63 µM | Potency [5] 1.86 µM | Potency [6] 1.66 µM | Potency [7] 2.95 µM

COc1cc(Nc2cnc(C#N)c(O[C@H](C)CN(C)C)n2)ncc1-c1cnn(C)c1
active: Potency [1] 3.72 µM | Potency [2] 1.32 µM | Potency [3] 0.742 µM | Potency [4] 2.95 µM | Potency [5] 1.86 µM | Potency [6] 1.86 µM | Potency [7] 1.48 µM

CC[C@@]1(O)C[C@H](O[C@H]2C[C@H](N(C)C)[C@H](O[C@H]3C[C@H](O)[C@H](O[C@H]4CCC(=O)[C@H](C)O4)[C@H](C)O3)[C@H](C)O2)c2c(cc3c(c2O)C(=O)c2c(O)cccc2C3=O)[C@@H]1C(=O)OC
active: Potency [1] 3.72 µM | Potency [2] 3.32 µM | Potency [3] 0.742 µM | Potency [4] 3.32 µM | Potency [5] 2.35 µM | Potency [6] 2.95 µM | Potency [7] 3.72 µM

COCCOC(=O)N1CCN(S(=O)(=O)c2cc(F)c(Oc3ccc(Cl)cc3)c(F)c2)C(C(=O)NO)C1 (centres undefined)
active: Potency [1] 10.5 µM | Potency [2] 14.8 µM | Potency [3] 16.6 µM | Potency [4] 5.9 µM | Potency [5] 10.5 µM | Potency [6] 8.33 µM | Potency [7] 8.33 µM

Nc1cccc2c1CN([C@H]1CCC(=O)NC1=O)C2=O
active: Potency [4] 1.18 µM
inactive: viability [1] 111% | Potency [2] | Potency [3] | Potency [5] | Potency [6] | Potency [7]

COc1cc(OC)cc(N(CCNC(C)C)c2ccc3ncc(-c4cnn(C)c4)nc3c2)c1
active: Potency [1] 18.6 µM | Potency [2] 18.6 µM | Potency [3] 16.6 µM | Potency [4] 2.35 µM | Potency [5] 10.5 µM | Potency [6] 18.6 µM | Potency [7] 18.6 µM

CN(C)C(N)=NC(=N)N
inactive: viability [1] 120% | Potency [2] | Potency [3] | Potency [4] | Potency [5] | Potency [6] | Potency [7]

COC1=C(OC)C(=O)C(C/C=C(\C)CC/C=C(\C)CC/C=C(\C)CC/C=C(/C)CC/C=C(\C)CC/C=C(\C)CC/C=C(\C)CC/C=C(\C)CC/C=C(\C)CCC=C(C)C)=C(C)C1=O
inactive: viability [1] 117% | Potency [2] | Potency [3] | Potency [4] | Potency [5] | Potency [6] | Potency [7]

O=C(/C=C/c1ccc(/C=C/C(=O)Nc2ccc(C3=NCCN3)cc2)cc1)Nc1ccc(C2=NCCN2)cc1
inactive: viability [1] 113% | viability (% of control) [2] 117% [at 5.12 µM] | viability, % of control [3] 112% [at 5.12 µM] | viability (% of control) [4] 109% [at 5.12 µM] | viability (% of control) [5] 115% [at 5.12 µM] | viability (% of control) [6] 109% [at 5.12 µM] | viability (% of control) [7] 108% [at 5.12 µM]

Cc1nnn(C)c1-c1cnc2c3ccc(C(C)(C)O)cc3n([C@H](c3ccccc3)C3CCOCC3)c2c1
active: Potency [1] 0.0148 µM | Potency [2] 0.0059 µM | Potency [3] 0.0042 µM | Potency [4] 0.0295 µM | Potency [5] 0.0263 µM | Potency [6] 0.0263 µM | Potency [7] 0.0661 µM

Fc1cccc(-n2cnc3c(NCc4nc5c(F)c(F)ccc5[nH]4)nc(N4CCOCC4)nc32)c1
active: Potency [1] 0.372 µM | Potency [2] 0.742 µM | Potency [3] 0.263 µM | Potency [4] 0.296 µM | Potency [5] 0.296 µM | Potency [6] 0.166 µM | Potency [7] 0.372 µM

CCCc1nc(C)c2c(=O)[nH]c(-c3cc(S(=O)(=O)N4CCN(CC)CC4)ccc3OCC)nn12
active: Potency [2] 3.72 µM
inactive: viability [1] 114% | Potency [3] | Potency [4] | Potency [5] | Potency [6] | Potency [7]

Cc1c(F)cccc1NC(=O)Nc1ccc(Cl)c(S(=O)(=O)[C@H]2CCCNC2)c1O
inactive: viability [1] 112% | Potency [2] | Potency [3] | Potency [4] | Potency [5] | Potency [6] | Potency [7]

CC[C@H](CC[C@@H](C)[C@H]1CC[C@H]2[C@@H]3CC=C4C[C@@H](O)CC[C@]4(C)[C@H]3CC[C@]12C)C(C)C
inactive: viability [1] 104% | Potency [2] | Potency [3] | Potency [4] | Potency [5] | Potency [6] | Potency [7]

CC1(C)CC[C@]2(C(=O)O)CC[C@]3(C)C(=CC[C@@H]4[C@@]5(C)C[C@@H](O)[C@H](O)C(C)(C)[C@@H]5CC[C@]43C)[C@@H]2C1
inactive: viability [1] 102% | Potency [2] | Potency [3] | Potency [4] | Potency [5] | Potency [6] | Potency [7]

C[C@H](CCC(=O)O)[C@H]1CC[C@H]2[C@@H]3[C@@H](O)C[C@@H]4C[C@H](O)CC[C@]4(C)[C@H]3CC[C@]12C
inactive: viability [1] 111% | Potency [2] | Potency [3] | Potency [4] | Potency [5] | Potency [6] | Potency [7]

Cc1ccc(NS(=O)(=O)c2ccc3c(c2)C2C=CCC2C(c2ccc(C(=O)O)cc2)N3)cc1C (centres undefined)
inactive: viability [1] 109% | Potency [2] | Potency [3] | Potency [4] | Potency [5] | Potency [6] | Potency [7]

C=C1C(=O)O[C@@H]2[C@H]3O[C@]3(C)CC/C=C(\C)CC[C@@H]12
active: Potency [1] 11.8 µM | Potency [2] 6.61 µM | Potency [3] 5.25 µM | Potency [4] 7.42 µM | Potency [5] 10.5 µM | Potency [6] 9.34 µM | Potency [7] 11.8 µM

COC(=O)/C=C/C(=O)OC
inactive: viability [1] 117% | Potency [2] | Potency [3] | Potency [4] | Potency [5] | Potency [6] | Potency [7]

CN(C)c1ccc(C(=O)NCCCCCCC(=O)NO)cc1
active: Potency [1] 0.934 µM | Potency [2] 0.833 µM | Potency [3] 0.59 µM | Potency [4] 1.18 µM | Potency [5] 1.05 µM | Potency [6] 1.18 µM | Potency [7] 1.32 µM

CC(C)(C)OC(=O)Nc1ccc(-c2cc(C(=O)NCCCCCCC(=O)NO)no2)cc1
active: Potency [1] 2.95 µM | Potency [2] 2.63 µM | Potency [3] 1.66 µM | Potency [4] 2.35 µM | Potency [5] 3.72 µM | Potency [6] 2.63 µM | Potency [7] 3.32 µM

NC(=O)c1nc(F)c[nH]c1=O
inactive: viability [1] 119% | Potency [2] | Potency [3] | Potency [4] | Potency [5] | Potency [6] | Potency [7]

COc1cccc2c1C(=O)c1c(O)c3c(c(O)c1C2=O)C[C@@](O)(/C(CO)=N/NC(=O)CCCCCN1C(=O)C=CC1=O)C[C@@H]3O[C@H]1C[C@H](N)[C@H](O)[C@H](C)O1
active: Potency [1] 2.95 µM | Potency [2] 0.417 µM | Potency [3] 0.186 µM | Potency [4] 0.934 µM | Potency [5] 0.525 µM | Potency [6] 1.05 µM | Potency [7] 0.934 µM

O=c1cc(O)c(Cl)c[nH]1
inactive: viability [1] 115% | Potency [2] | Potency [3] | Potency [4] | Potency [5] | Potency [6] | Potency [7]

CC(C)(O)c1coc(S(=O)(=O)NC(=O)Nc2c3c(cc4c2CCC4)CCC3)c1
inactive: viability [1] 126% | Potency [2] | Potency [3] | Potency [4] | Potency [5] | Potency [6] | Potency [7]

CC(C)C1CCC(C(=O)N[C@H](Cc2ccccc2)C(=O)O)CC1 (some centres undefined)
inactive: viability [1] 115% | Potency [2] | Potency [3] | Potency [4] | Potency [5] | Potency [6] | Potency [7]

Nc1ccn([C@@H]2O[C@H](CO)[C@@H](O)C2O)c(=O)n1 (some centres undefined)
active: Potency [1] 0.332 µM | Potency [2] 3.32 µM | Potency [3] 0.833 µM | Potency [4] 0.0742 µM | Potency [5] 0.0295 µM | Potency [6] 0.0742 µM | Potency [7] 0.0525 µM

NC(CC1c2ccccc2Oc2ccccc21)(C(=O)O)C1CC1C(=O)O (centres undefined)
inactive: viability [1] 118% | Potency [2] | Potency [3] | Potency [4] | Potency [5] | Potency [6] | Potency [7]

CCc1cc2c(c(OCC(F)(F)F)c(C(=O)NC3CCN(C(=O)CO)CC3)n2C)c(=O)n1CC(=O)c1ccccc1
inactive: viability [1] 103% | Potency [2] | Potency [3] | Potency [5] | Potency [6] | Potency [7]
active: Potency [4] 16.6 µM

C[C@H](NC(=O)/C(C#N)=C/c1cccc(Br)n1)c1ccccc1
active: Potency [1] 7.42 µM | Potency [2] 4.68 µM | Potency [3] 4.17 µM | Potency [4] 4.17 µM | Potency [5] 3.72 µM | Potency [6] 4.68 µM | Potency [7] 9.34 µM

CN1CC(=O)N2[C@H](c3ccc4c(c3)OCO4)c3[nH]c4ccccc4c3C[C@@H]2C1=O
inactive: viability [1] 116% | Potency [2] | Potency [3] | Potency [4] | Potency [5] | Potency [6] | Potency [7]

CC(C)(O)CNc1ncc(-c2ccnc(Nc3ccncc3)n2)c(CC2CC2)n1
active: Potency [1] 18.6 µM | Potency [2] 18.6 µM | Potency [3] 5.9 µM | Potency [4] 9.34 µM | Potency [5] 14.8 µM | Potency [6] 13.2 µM | Potency [7] 16.6 µM

Nc1nc(=S)c2[nH]cnc2[nH]1
active: Potency [1] 0.742 µM | Potency [2] 0.417 µM | Potency [3] 0.296 µM | Potency [4] 3.32 µM | Potency [5] 2.95 µM | Potency [6] 0.833 µM | Potency [7] 3.72 µM
